Molecules are shown by their SMILES.

In ChEMBL document CHEMBL3433997, “St. Jude Leishmania screening dataset” (2016) one finds inhibition data, which are given here for 35 compounds.

Assay type in all cases: functional
The target of assay [1] is Solute carrier family 2, facilitated glucose transporter member 1 (Homo sapiens) (UniProt P11166). In words: ST_JUDE_LEISH: Cytotoxicity at 2uM final concentration against transgenic Leishmania Mexicana promastigotes LmGLUT1 that are glucose transport deficient and complemented with the human glucose transporter GLUT1. Activity is measured by DNA content using SYBR green in vitro.

For assay [2], the target named is Hexose transporter 1 (Plasmodium falciparum) (UniProt O97467). As to the kind of experiment: ST_JUDE_LEISH: Cytotoxicity at 2uM final concentration against transgenic Leishmania Mexicana promastigotes LmPfHT that are glucose transport deficient and complemented with the Plasmodium falciparum hexose transporter. Activity is measured by DNA content using SYBR green in vitro.

Assay [3] concerns the target Glucose transporter (Leishmania mexicana) (UniProt O61059). As to the kind of experiment: ST_JUDE_LEISH: Cytotoxicity at 2uM final concentration against transgenic Leishmania Mexicana promastigotes LmGT2 that are glucose transport deficient and complemented with the L. Mexicana glucose transporter 2. Activity is measured by DNA content using SYBR green in vitro.

Chain of Solute carrier family 2, facilitated glucose transporter member 1 (Homo sapiens) (P11166 whole entry): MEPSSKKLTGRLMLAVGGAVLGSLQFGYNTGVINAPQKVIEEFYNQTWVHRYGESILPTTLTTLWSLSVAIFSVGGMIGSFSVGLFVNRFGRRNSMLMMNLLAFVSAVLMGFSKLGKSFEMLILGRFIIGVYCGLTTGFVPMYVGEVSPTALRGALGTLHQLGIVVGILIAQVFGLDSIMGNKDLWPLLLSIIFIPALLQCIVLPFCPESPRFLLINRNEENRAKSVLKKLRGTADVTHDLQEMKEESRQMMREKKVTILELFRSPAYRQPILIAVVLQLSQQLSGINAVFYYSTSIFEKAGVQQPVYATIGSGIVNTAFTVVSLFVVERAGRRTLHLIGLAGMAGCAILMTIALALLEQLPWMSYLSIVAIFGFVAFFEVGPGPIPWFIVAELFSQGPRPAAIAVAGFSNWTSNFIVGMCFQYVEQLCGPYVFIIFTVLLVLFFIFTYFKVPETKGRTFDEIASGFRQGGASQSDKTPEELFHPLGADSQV

Regarding `CCN(CC)CCNC(=O)c1ccc(Nc2ncc([N+](=O)[O-])c(Nc3ccccc3OC)n2)cc1`, the inhibition (usually the change of the read-out against control, counted positive when it falls) is 4.77% in assay [1], 4.91% in assay [2] and 3.73% in assay [3].
In the same order, the values of `Nc1cc(-c2cc3c(OCc4ccccc4)cccc3[nH]2)ccn1` are 1.13%, 4.32% and 1.6%.
The like results for `COc1cc(OC)nc(C(Sc2ccc(NC(=O)c3cccs3)cc2)c2ccccc2)n1` (stereo not given) were, in that order, 6.79%, 4.81% and 0.29%.
The like results for `CN(C)CCOc1cc(NC(=O)Nc2ccc(-c3ccncc3)c(C(F)(F)F)c2)ccc1Cl` were, in that order, 9.9%, 9.02% and 9.08%.
With `O=C(Nc1cccnc1)c1cc(-c2cccnc2)nc2ccc(Br)cc12`, the inhibition in assay [1] is 7.01%; in assay [2], 1.51%; in assay [3], -1.18%.
In the same order, the values of `COc1ccccc1NS(=O)(=O)c1cc(C(=O)Nc2ccc(N3CCOCC3)c(S(=O)(=O)Nc3ccccc3Cl)c2)ccc1Cl` are 3.2%, 2.83% and 0.88%.
The like results for `Cc1cc(N(C)C)nc(Nc2ccc(NC(=O)C(C)Oc3ccccc3)cc2)n1` (stereo not given) were, in that order, 13.2%, 14.5% and 9.35%.
With `COc1cccc(CN2CCCN(Cc3cccc(NC(=O)c4ccc(Cl)c(Cl)c4)c3)CC2)c1`, the inhibition is 4.43% in assay [1], -0.94% in assay [2] and 2.19% in assay [3].
The like results for `CN(C)CCNCc1ccc(-c2ccc3c(Nc4ccc(F)cc4Cl)ccnc3c2)o1` were, in that order, 4.19%, 6.24% and -0.47%.
In the same order, the values of `Cc1[nH]c2ccc(NS(C)(=O)=O)cc2c1C1CCN(CCC2CCN(C(=O)/C=C/c3ccc(Cl)c(Cl)c3)CC2)CC1` are -0.38%, -1.33% and -1.24%.
In the same order, the values of `Cc1cc(NCC2CCN(CC3CCCCC3)C2)nc(Nc2ccc(Cl)cc2)n1` (stereo not given) are 7.03%, 5.29% and 2.45%.
`C=CCOC(=O)N1CCC(CNCc2cccc(-c3cccc(-c4nc5ccccc5[nH]4)c3)c2)C1` (stereo not given): the inhibition in assay [1] was -1.85%; in assay [2], 5.8%; in assay [3] it was 0.62%.
In the same order, the values of `C/C(=C\C(=O)NC1CC1)c1ccccc1OCc1ccccc1` are 0.29%, -2.11% and 3.94%.
As to `CC(C)c1ccc(NC(=O)N[C@H]2CCN(CCCCCNC(=O)/C=C/c3ccc(Cl)c(Cl)c3)C2)cc1`, the inhibition in assay [1] is 2.04%; in assay [2] it was -3.46%; in assay [3], 2.9%.
In the same order, the values of `COc1ccc2ncc(Cl)c(N3CCC(CCNCc4ccc5c(n4)NC(=O)CS5)CC3)c2c1` are 2.36%, 0.92% and 3.01%.
On to `CCOC(=O)NCC(=O)Nc1cccc(-c2cccc(-c3nc4cc(C(F)(F)F)ccc4[nH]3)c2)c1`, for which the inhibition worked out at 1.41% in assay [1], 0.35% in assay [2] and 5.34% in assay [3].
In the case of `COc1ccc(CON2C(=N)N=C(N)NC2(C)C)cc1OC`, the inhibition in assay [1] was -1.03%; in assay [2] it was -1.38%; in assay [3], -0.13%.
On to `Cc1cc(-c2cc(-c3ccc(OCCN(C)C)cc3)[nH]c2-c2ccc3c(c2)CCC3=NO)ccn1`, for which the inhibition was 4.92% in assay [1], 3.52% in assay [2] and 2.39% in assay [3].
Turning to `COc1cccc2cc(C(=O)N[C@@H](CC(C)C)C(=O)N[C@H](/C=N/NC(=O)OC(C)(C)C)CC(=O)OC(C)(C)C)oc12`, the inhibition in assay [1] was found to be 4.66%; in assay [2] it was 6.98%; in assay [3], 3.63%.
In the same order, the values of `Cc1ccc(C(=O)Nc2cccc(-c3ccc(N4CCN(C)CC4)nn3)c2)cc1[N+](=O)[O-]` are 1.32%, -0.23% and -1.16%.
For the compound `COc1ccc(-c2cccc(NC(=O)c3cccc(Cl)c3)c2)cc1CN1CCNCC1`, the results for the inhibition in assay [1], in assay [2] and in assay [3] were 2.8%, 2.6% and -0.77%, respectively.
The like results for `CN(C)CCCNc1nccc(N(C)c2ccc(NC(=O)Nc3cc(C(F)(F)F)ccc3F)cc2)n1` were, in that order, 1.93%, -0.78% and -0.59%.
In the same order, the values of `CN(C)CCNc1cc(-c2cccnc2)nc(-c2ccncc2)n1` are -1.31%, -1.16% and -1.09%.
As to `CCOc1ccc(-n2nc3c(Cl)nnc(-c4ccccc4)c3c2-c2ccccc2)cc1`, the results for the inhibition in assay [1], in assay [2] and in assay [3] were 4.48%, 6.02% and 0.01%, respectively.
In the same order, the values of `CS(=O)(=O)Cc1ccc(Nc2nccc(-c3c(-c4cccc(NC(=O)c5c(F)cccc5F)c4)nn4ccccc34)n2)cc1` are 38.6%, 18.8% and 9.09%.
With `CC(O)C1CCCCN1C(=O)c1cccc(-c2ccc(-c3nc4cc(C(F)(F)F)ccc4[nH]3)cc2)c1` (stereo not given), the inhibition in assay [1] turned out to be 0.8%; in assay [2], 0.3%; in assay [3], 1%.
Regarding `Cc1noc(-c2ccc3c(c2)CCN(CCC2CCC(NC(=O)/C=C/c4cccc(Cl)c4)CC2)CC3)n1` (stereo not given), the values for the inhibition in assay [1], in assay [2] and in assay [3] were 1.02%, 0% and 0.68%, respectively.
With `COc1ccccc1-c1cc(C(=O)N2CCN(S(=O)(=O)c3ccc(C)cc3)CC2)[nH]n1`, the inhibition in assay [1] was 6.02%; in assay [2], 3.73%; in assay [3], -0.58%.
Regarding `CCN(CC)CCN(Cc1ccc(-c2ccc(C(F)(F)F)cc2)cc1)C(=O)Cn1c(SCc2ccc(F)cc2)cc(=O)c2ccccc21`, the figures for the inhibition in assay [1], in assay [2] and in assay [3] were 1.74%, -0.14% and 1.57%, respectively.
The like results for `Cc1cccc2nc(-c3ccc(-c4cccc(NC(=O)NCc5cccc(F)c5)c4)cc3)[nH]c12` were, in that order, -0.32%, 0.88% and -1.06%.
In the same order, the values of `CCNc1cc(C(=O)N[C@@H](Cc2ccccc2)[C@H](O)CNCc2cccc(-c3cncnc3)c2)cc(N2CCCC2=O)c1` are 3.81%, 3.48% and 4.42%.
The like results for `CC1(C)NC(N)=NC(=N)N1OCCOc1cccc(C(F)(F)F)c1` were, in that order, 1.04%, 0.2% and 2.45%.
Turning to `CCC/C=C/c1c(CNCCCNc2cc(=O)c3ccccc3[nH]2)sc(CC)c1Br`, the results for the inhibition in assay [1], in assay [2] and in assay [3] were 0.5%, 1.29% and 0.32%, respectively.
The like results for `COc1cccc(NC(=O)c2ccc(NCCCN3CC(C)CC(C)C3)c([N+](=O)[O-])c2)c1` (stereo not given) were, in that order, 6.83%, 2.93% and 3.43%.
As for `CCCc1cc(C(C)=O)ccc1OCCCON1C(=N)N=C(N)NC1(C)C`, the results for the inhibition in assay [1], in assay [2] and in assay [3] were 22.1%, 29.3% and 20.5%, respectively.
